The values that follow come from PubChem BioAssay (NCI).

The panel holds about 83,000 compounds, 20% with a hit somewhere; the sample as a whole holds those more often.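 Cells were grown in 96-well plates and exposed to the test compound at a single concentration for 48 hours; results are reported as percent growth, with values below 10 considered active.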 Unmarked numbers belong to inactive results. The source made the active and inactive calls.

For this experiment, the system named is MDA-MB-468 breast. Description: NCI-60 one-dose screen, 48 h (100 = growth as untreated, 0 = no growth, -100 = all killed). The settings on record: 10 µM unless noted.
As to `O=c1nc2oc3ccc4ccccc4c3cc-2s1`, the growth was -3.68% (active). For the molecule `COC(=O)c1ccc(NC(=O)c2ccc(-c3cccc([N+](=O)[O-])c3)o2)cc1`, the growth was 96.5%.

As for `Fc1cc(F)cc(NNC(=S)c2ccccc2)c1`, the growth is 43.5%. The value for `Nc1ccccc1NC(=O)c1ccc(NC(=O)C/C=C/c2cccnc2)cc1` was -7.27% (active); that for `C#CCOc1ccccc1C(Nc1ccccc1)c1nnnn1C1CCCCC1` (centres undefined) was 93.7%; that for `COc1ccc(N2C(=O)c3cc(Cl)ccc3NC2SCc2ccccc2)cc1` (centres undefined) was 98.1%. On to `N#Cc1c(-c2ccc(F)cc2)cc(-c2cccc(Cl)c2)[nH]c1=O`, for which the growth is 81.4%. As to `Cc1c(Cl)cccc1C(=O)Nc1nc2c(s1)CN(C(=O)Nc1cccc(C(F)(F)F)c1)CC2`, the growth is 16.7%. As for `O=C1NC(=O)c2c1c1c3ccccc3[nH]c1c1oc3cc(Br)ccc3c21`, the growth is 62.6%.

For the molecule `CCN(CC)CCCN1C(=O)c2c(c(C)c3c(oc4ccc(OC)cc43)c2C)C1=O`, the growth was 103%.

As to `O=C(CCCCNC(=O)c1nc(-c2ccccc2)n(-c2ccccc2)n1)NO`, the growth is 55.4%.

With `CCCCN1C(=O)/C(=c2\sc3n(c2=O)C2C(NN=3)N(CC)C(=O)N2CC)c2cc(Cl)ccc21` (centres undefined), the growth was 56.2%.

With `Nc1ccccc1-c1ccc(-c2ccc(Cl)cc2)c2c1[nH]c1ccccc12`, the growth is 91.5%. With `CC[C@@H]1C(=O)N(C)c2cnc(Nc3ccc(C(=O)NC4CCC(N5CCN(CC6CC6)CC5)CC4)cc3OC)nc2N1C(C)C` (some centres undefined), the growth was -54.1% (active).
